This note sets out measurements from PubChem BioAssay.

A short description of experiment [1]: yeast TOR pathway RPL19A-GFP modulators, primary screen, cell-based, S. cerevisiae, multiplex flow cytometry (AID 1862; in the data active = percent of DMSO control GFP below about 86%;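 note: lower values mimic rapamycin by blocking the RPL19A rise seen in DMSO cells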). As to conditions: S. cerevisiae RPL19A-GFP strain, flow cytometry fluorescence, 3 h; at 10 µM; stronger effect = lower value. Background: A flow cytometer gives signals particle by particle.
A short description of experiment [2]: modulators of MEP2-GFP levels in yeast, primary screen, S. cerevisiae, multiplex flow cytometry (AID 1867;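 active = GFP response, as percent of the DMSO control, above the screen-wide mean plus 3 SD, about 139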;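 note: median GFP channel fluorescence of barcode-gated MEP2-GFP cells measured by flow cytometry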). As to conditions: S. cerevisiae MEP2-GFP strain, 3 h, at 10 µM, stronger effect = higher value, 100% means same as DMSO wells.
Experiment [3] is described as follows: modulators of CIT2-GFP expression in yeast, primary screen, S. cerevisiae, GFP fusion, multiplex flow cytometry (AID 1870;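 active = percent response above a set limit, the screen-wide mean plus 3 SD, cut at about 130% in these data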;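 note: barcoded CIT2-GFP strain pooled with four other GFP strains with rapamycin as positive control; median GFP fluorescence per well over plate mean of DMSO wells so 100% = DMSO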). The settings on record: 3 h, at 10 µM, stronger effect = higher value.
The nature of experiment [4]: modulators of LAP4-GFP expression in yeast, primary screen, S. cerevisiae, multiplex flow cytometry (AID 1873;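 active = GFP signal, as percent of the solvent control, above the screen mean plus 3 SD, about 149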). The settings on record: 3 h, at 10 µM, stronger effect = higher value.
The nature of experiment [5]: modulators of AGP1-GFP expression in yeast TOR pathway, primary screen, cell-based, multiplex flow cytometry, S. cerevisiae (AID 1887;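 active = GFP signal above the screen-wide mean plus 3 SD, that is over about 124.5% of the solvent control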;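 note: AGP1-GFP fusion strain of S. cerevisiae within a five-strain barcoded multiplex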). The settings on record: 3 h, at 10 µM, stronger effect = higher value.
Experiment [6] in a line: inhibitors of CD8+ T cell-vesicle binding, pilot screen, LFA-1/ICAM-1 modulator project, MLPCN validation set, flow cytometry (AID 2523;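 active = response below a set limit, under 55% cells CD8-positive and vesicle-bound, and CD8 cells' 90th-percentile brightness under 279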;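 for vesicle binding response: mean PE anti-B7-1 fluorescence of CD8+ cells relative to row control; 100% = QL9-loaded vesicles with DMSO vehicle in the same plate row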). The settings on record: 2C mouse CD8+ T cells, at 7 µM, stronger effect = lower value; double positive events: measured here: CD8+/vesicle+ event percentage.
The target in experiment [7] is Integrin beta-1 (Homo sapiens) + Integrin alpha-4 (Homo sapiens) (UniProt P13612+P05556). As to the kind of experiment: inhibition of HUTS-21 binding to VLA-4, pilot screen, VLA-4 allosteric modulator project, U937 cells, HUTS-21 mAb, flow cytometry, validation set (AID 2674;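 active = inhibition above 50%, about 3 SD of the validation set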;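 note: antibody binding induced by the VLA-4 ligand LDV present at three times its Kd; 0% = LDV ligand with antibody and no compound and 100% = antibody without LDV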). The settings on record: HUTS-21 LIBS mAb binding, at 6.7 µM, stronger effect = higher value, binding induced by LDV ligand.

Experiment [8] can be described thus: superoxide lowering in aged yeast cells, pilot screen, validation compound set (AID 2706;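 active = superoxide response below 65% of plate, a cut near 3 SD across the whole screen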;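 note: yeast exposed to compound for one week at 30 degrees C before staining; 100% = mean of all compound wells on the same plate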). As to conditions: S. cerevisiae aging, superoxide DHE fluorescence; at 10 µM; stronger effect = lower value.
The target of experiment [9] is Beta-adrenergic receptor kinase 1 (Homo sapiens) (UniProt P25098). The experiment is described as follows: GRK2 binders displacing RNA aptamer, biochemical, validation, human GRK2, bead flow cytometry (AID 488806;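 active = aptamer binding inhibition above 30%, about 3 SD of noise from non-fluorescent compounds; inactive = inhibition at or below 30%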). As to conditions: bead-bound GRK2, FAM-aptamer displacement, at 10 µM, stronger effect = higher value.
Experiment [10] has as its target Beta-2 adrenergic receptor (Homo sapiens) (UniProt P07550). The experiment is described as follows: beta2AR agonists driving receptor internalization, pilot screen, cell-based, FAP fluorogen, flow cytometry, validation set (AID 504459;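 active = percent response above 42, roughly 3 SD of non-fluorescent test compounds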;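 note: agonist-driven loss of surface beta2AR via internalization measured by FAP dye flow cytometry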). The settings on record: Am2.2-beta2AR cells, FAP surface receptor flow cytometry; at 10 µM; stronger effect = higher value.
Experiment [11] deals with AP-2 complex subunit beta (Homo sapiens) (UniProt P63010). As to the kind of experiment: inhibitors of arrestin peptide binding to AP2, pilot screen, biochemical, validation set, GST-AP2 beads, flow cytometry (AID 504541;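 active = inhibition above 54%, about 3 SD of non-fluorescent compounds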;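 note: AP2 carries R879A mutation and is captured from E. coli lysate; bead-bound FITC arrestin peptide fluorescence measuring arrestin peptide binding to AP2; 0% = DMSO wells and 100% = excess unlabeled arrestin peptide control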). As to conditions: FITC arrestin peptide, at 10 µM, stronger effect = higher value, AP2 beta2 appendage fragment, R879A mutant.
Experiment [12] in a line: yeast V-ATPase proton transport modulators, S. cerevisiae, pHLuorin, HTS validation (AID 504600; in the data active = response above about 15%;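 note: plate controls were DMSO for no effect and reference compound for full effect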). As to conditions: S. cerevisiae pHLuorin cytosolic pH, at 10 µM, stronger effect = higher value.
The subject of experiment [13] is anti-desmoglein-3 scFv antibody binding to human DSG3. As to the kind of experiment: inhibitors of anti-DSG3 scFv binding to DSG3, pilot screen, biochemical, validation compound set, bead-based, flow cytometry (AID 588368;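 active = binding below the plate cutoff, the plate median minus 3 SD, with a reading above zero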;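 note: signal is the median channel fluorescence of bead-bound GFP antibody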). As to conditions: Protein G beads, DSG3-Fc, scFv-GFP binding, at 10 µM, stronger effect = lower value.
Experiment [14] is described as follows: inhibitors of fungal efflux pumps CDR1, CDR2, MDR1, pilot screen, validation compound set, multiplex, phenotypic (AID 588506;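 active = efflux inhibition above 0.42, the validation set average plus 4 SD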;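 note: Nile Red retained in cells so higher fluorescence means more efflux inhibition; 0 = negative control wells and 1 = enniatin B 25 µM full block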). As to conditions: S. cerevisiae pump-expressing triplex, Nile Red efflux flow cytometry; at 10 µM; stronger effect = higher value; the pumps come from Candida albicans.
Experiment [15] has as its target ATP-binding cassette sub-family B member 6 (Homo sapiens) (UniProt Q9NP58). As to the kind of experiment: ABCB6 transporter inhibitors, pilot screen, K562-ABCB6 cells, flow cytometry, validation set (AID 588550).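 Note: 0% = DMSO wells and 100% = benzethonium chloride 70 µM positive control.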 As to conditions: K562-ABCB6 porphyrin accumulation, 1 h, at 10 µM, stronger effect = higher value.
Experiment [16] in a line: promoters of myeloid differentiation in arrested cells, primary screen, cell-based, GFP/MAC1 double positive, flow cytometry, validation set (AID 588685;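 active = differentiation response of at least 50%, scaled between solvent and reference control, from cells with both markers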;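 note: compound exposure lasts four days before antibody staining and flow analysis; 0% = DMSO wells and 100% = 5 µM fulvestrant positive control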). As to conditions: ER-HoxA9 marrow cells, stronger effect = higher value, normalized: vehicle 0, fulvestrant 100.

Structures are written as SMILES. Records with an inconclusive call do not appear. Active and inactive are the calls of the source.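 Rule for the calls, unless noted: active = inhibition above the screen-wide mean plus 3 SD, about 51%; inactive = the rest.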

Chain of ATP-binding cassette sub-family B member 6 (Homo sapiens) (Q9NP58 whole entry, looked up): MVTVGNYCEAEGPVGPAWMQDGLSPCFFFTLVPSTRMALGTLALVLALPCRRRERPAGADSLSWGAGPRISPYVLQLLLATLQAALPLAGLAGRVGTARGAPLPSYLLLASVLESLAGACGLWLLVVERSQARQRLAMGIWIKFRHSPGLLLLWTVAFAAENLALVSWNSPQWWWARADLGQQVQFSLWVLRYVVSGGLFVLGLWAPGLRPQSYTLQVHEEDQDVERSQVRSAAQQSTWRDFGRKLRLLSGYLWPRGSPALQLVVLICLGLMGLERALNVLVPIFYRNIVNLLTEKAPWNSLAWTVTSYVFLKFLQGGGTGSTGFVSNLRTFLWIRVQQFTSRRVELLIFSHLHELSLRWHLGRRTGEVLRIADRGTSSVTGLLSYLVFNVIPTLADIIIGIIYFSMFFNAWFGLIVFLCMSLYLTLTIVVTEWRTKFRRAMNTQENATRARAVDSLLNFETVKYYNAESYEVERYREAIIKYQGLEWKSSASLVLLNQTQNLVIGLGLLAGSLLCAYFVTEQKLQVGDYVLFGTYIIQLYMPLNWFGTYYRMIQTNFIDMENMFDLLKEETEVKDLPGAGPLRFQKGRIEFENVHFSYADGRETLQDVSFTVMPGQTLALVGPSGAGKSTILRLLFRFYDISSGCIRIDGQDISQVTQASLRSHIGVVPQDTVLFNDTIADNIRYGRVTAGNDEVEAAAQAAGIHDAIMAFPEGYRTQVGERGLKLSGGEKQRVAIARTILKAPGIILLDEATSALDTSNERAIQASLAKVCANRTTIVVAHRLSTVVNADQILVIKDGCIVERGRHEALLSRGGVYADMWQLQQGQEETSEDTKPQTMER
Chain of Integrin beta-1 (Homo sapiens) + Integrin alpha-4 (Homo sapiens) (P05556 whole entry, looked up): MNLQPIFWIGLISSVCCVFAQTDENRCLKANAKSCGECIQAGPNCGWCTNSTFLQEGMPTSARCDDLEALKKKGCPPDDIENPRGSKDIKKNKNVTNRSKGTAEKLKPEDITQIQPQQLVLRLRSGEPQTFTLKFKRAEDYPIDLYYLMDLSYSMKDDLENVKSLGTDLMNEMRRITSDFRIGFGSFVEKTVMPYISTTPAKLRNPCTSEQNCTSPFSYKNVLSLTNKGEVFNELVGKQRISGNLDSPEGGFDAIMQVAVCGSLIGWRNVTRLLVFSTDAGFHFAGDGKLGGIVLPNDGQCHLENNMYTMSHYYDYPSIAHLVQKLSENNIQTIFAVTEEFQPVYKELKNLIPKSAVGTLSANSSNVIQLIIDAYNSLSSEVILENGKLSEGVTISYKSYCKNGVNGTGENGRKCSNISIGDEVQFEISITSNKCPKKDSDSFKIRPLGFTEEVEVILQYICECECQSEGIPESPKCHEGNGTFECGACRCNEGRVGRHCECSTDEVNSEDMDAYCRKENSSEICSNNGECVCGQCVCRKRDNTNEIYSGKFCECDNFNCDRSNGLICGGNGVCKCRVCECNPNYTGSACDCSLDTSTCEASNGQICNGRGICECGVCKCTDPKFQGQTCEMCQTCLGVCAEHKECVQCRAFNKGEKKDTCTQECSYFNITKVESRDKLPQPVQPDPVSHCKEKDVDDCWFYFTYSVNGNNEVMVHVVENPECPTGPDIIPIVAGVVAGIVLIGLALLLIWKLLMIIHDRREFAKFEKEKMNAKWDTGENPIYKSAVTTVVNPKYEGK
Chain of Integrin beta-1 (Homo sapiens) + Integrin alpha-4 (Homo sapiens) (P13612 whole entry, looked up): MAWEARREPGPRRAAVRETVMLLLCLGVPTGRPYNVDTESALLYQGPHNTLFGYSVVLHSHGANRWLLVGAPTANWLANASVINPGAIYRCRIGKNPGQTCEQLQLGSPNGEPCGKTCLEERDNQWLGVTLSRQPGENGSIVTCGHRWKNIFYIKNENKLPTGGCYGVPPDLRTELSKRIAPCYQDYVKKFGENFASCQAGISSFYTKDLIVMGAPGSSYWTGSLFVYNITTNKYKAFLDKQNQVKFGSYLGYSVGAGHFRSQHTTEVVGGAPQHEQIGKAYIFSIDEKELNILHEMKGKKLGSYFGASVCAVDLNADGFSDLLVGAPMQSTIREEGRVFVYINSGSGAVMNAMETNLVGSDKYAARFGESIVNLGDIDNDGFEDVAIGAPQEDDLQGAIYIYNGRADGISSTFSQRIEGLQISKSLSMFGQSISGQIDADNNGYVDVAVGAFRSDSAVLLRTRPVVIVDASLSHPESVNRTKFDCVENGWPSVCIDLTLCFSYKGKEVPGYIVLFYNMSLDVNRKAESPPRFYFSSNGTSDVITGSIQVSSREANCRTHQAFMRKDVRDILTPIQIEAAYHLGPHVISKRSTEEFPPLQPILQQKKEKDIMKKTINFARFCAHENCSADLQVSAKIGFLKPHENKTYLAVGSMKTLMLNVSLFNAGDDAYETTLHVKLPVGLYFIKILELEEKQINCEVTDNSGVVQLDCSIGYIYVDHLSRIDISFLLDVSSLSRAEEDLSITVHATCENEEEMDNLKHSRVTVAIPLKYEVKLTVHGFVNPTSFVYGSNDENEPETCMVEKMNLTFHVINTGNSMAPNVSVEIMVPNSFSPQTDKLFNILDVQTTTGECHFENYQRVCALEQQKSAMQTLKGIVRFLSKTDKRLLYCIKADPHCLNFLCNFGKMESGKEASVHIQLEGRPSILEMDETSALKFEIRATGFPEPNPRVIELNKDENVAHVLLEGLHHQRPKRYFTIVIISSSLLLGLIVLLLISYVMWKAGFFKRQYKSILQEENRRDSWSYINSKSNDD
Chain of Beta-2 adrenergic receptor (Homo sapiens) (P07550 whole entry, looked up): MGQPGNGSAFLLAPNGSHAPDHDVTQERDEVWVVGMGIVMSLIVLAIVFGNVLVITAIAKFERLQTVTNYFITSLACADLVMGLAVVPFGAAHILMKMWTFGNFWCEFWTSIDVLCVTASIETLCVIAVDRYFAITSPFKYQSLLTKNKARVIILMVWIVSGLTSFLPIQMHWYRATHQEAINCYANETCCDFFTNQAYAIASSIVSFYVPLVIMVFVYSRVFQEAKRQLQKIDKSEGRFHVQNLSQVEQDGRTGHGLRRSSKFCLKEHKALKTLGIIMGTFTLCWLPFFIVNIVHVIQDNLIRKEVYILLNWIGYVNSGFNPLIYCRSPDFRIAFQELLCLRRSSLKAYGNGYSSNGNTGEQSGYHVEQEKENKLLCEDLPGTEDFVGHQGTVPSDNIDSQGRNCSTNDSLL
Chain of AP-2 complex subunit beta (Homo sapiens) (P63010 whole entry, looked up, the tested form may be a part, one chain of several): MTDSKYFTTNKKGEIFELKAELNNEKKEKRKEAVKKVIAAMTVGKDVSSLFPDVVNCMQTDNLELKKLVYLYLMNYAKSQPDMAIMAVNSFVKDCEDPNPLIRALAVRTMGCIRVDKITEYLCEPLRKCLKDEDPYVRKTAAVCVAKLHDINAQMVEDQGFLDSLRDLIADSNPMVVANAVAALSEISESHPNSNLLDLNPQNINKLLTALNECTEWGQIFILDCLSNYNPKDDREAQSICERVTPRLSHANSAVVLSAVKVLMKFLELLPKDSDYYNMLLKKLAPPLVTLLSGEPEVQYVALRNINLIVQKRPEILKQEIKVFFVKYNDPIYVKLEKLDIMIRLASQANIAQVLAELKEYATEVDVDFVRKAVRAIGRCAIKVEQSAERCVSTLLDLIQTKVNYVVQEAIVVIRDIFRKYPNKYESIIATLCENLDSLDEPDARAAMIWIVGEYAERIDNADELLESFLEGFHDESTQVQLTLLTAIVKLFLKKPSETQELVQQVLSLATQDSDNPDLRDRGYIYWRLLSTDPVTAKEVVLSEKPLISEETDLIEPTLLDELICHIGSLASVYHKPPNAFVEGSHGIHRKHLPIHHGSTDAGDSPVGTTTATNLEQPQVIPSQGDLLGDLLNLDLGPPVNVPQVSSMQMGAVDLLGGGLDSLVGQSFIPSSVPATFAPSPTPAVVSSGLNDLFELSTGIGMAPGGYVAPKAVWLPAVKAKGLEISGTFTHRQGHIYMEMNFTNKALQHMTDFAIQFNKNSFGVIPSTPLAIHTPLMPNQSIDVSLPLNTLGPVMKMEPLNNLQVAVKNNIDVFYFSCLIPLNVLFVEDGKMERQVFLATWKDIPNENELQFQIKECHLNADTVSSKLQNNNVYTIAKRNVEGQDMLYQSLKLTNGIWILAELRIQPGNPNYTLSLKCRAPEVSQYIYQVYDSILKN
Chain of Beta-adrenergic receptor kinase 1 (Homo sapiens) (P25098 whole entry, looked up): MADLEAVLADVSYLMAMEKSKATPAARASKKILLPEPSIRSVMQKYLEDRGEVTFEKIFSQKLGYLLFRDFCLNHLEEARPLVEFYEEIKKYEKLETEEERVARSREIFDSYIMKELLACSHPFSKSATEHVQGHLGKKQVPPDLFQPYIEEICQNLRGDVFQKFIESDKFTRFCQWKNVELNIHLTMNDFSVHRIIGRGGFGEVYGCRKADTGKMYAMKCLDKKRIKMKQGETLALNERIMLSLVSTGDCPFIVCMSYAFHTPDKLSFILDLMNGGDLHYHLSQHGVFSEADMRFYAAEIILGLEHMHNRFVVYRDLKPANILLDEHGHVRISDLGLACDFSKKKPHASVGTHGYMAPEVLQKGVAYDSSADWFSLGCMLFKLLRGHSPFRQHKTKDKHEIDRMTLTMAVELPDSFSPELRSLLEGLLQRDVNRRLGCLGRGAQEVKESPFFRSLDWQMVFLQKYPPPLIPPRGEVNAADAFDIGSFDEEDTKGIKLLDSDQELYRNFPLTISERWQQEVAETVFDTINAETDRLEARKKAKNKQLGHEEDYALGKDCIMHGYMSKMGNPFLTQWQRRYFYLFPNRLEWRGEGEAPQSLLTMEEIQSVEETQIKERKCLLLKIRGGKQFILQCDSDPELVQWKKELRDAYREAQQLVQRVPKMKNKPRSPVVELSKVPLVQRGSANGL

Usually inhibition stands for the relative decrease from the control value, in per cent. `CCOC(=O)c1c(C)oc2c1C(=O)c1ccccc1C2=O`: the percent of DMSO control GFP in [1] was 111% (inactive). Also, the GFP response vs DMSO in experiment [2] is 102% (inactive); in [4], 104% (inactive). In addition, the percent response of DMSO control in experiment [3] is 107% (inactive). The GFP response, % of DMSO in experiment [5] is 99.9% (inactive). The double positive events in experiment [6] was 59.4%. Also, in experiment [6], the vesicle binding response is 316% (inactive). Moreover, the inhibition is -16.1% (inactive) in [7], 0.55% (inactive) in [11] and -26% (inactive) in [15]. Also, in experiment [8], the superoxide response (% of plate) is 126% (inactive). Further, in [9], the aptamer binding inhibition is 5% (inactive). The response is 3.7% (inactive) in experiment [10] and 0.26% (inactive) in experiment [12]. Besides, the binding (% of control) in experiment [13] was 96.7% (inactive). In addition, the efflux inhibition (fraction of control) in experiment [14] is -0.22 (inactive). The differentiation response in experiment [16] was -0.36% (inactive).
Turning to `CC12CCC(C(=O)N(CCC#N)CCC#N)(CC1=O)C2(C)C` (centres undefined), the percent of DMSO control GFP in [1] was 100% (inactive). In addition, the GFP response vs DMSO in experiment [2] is 106% (inactive); in experiment [4], 113% (inactive). Further, in experiment [3], the percent response of DMSO control is 95.8% (inactive). Besides, the GFP response, % of DMSO in experiment [5] is 108% (inactive). For the same molecule, in [6], the double positive events is 61.1%. Also, the vesicle binding response in [6] is 5730% (inactive). In addition, the inhibition in experiment [7] is 6.4% (inactive); in experiment [11], 44.5% (inactive); in experiment [15], 9% (inactive). Besides, the superoxide response (% of plate) in [8] is 98% (inactive). Besides, the aptamer binding inhibition in experiment [9] was 3% (inactive). The response in experiment [10] is -1.84% (inactive); in experiment [12], 0.52% (inactive). Moreover, the binding (% of control) in [13] was 100% (inactive). In addition, in experiment [14], the efflux inhibition (fraction of control) is -0.03 (inactive). In experiment [16], the differentiation response is 2.4% (inactive).
Take `O=C(CCC(=O)c1cccs1)c1cccs1`: the percent of DMSO control GFP in experiment [1] was 99.5% (inactive). Also, the values for the GFP response vs DMSO in [2] and in [4] were 96.3% (inactive) and 72.6% (inactive), respectively. Also, the percent response of DMSO control in [3] was 107% (inactive). Besides, the GFP response, % of DMSO in experiment [5] was 86.5% (inactive). The molecule also came in with a double positive events in experiment [6] of 60.5%. Further, in experiment [6], the vesicle binding response was 125% (inactive). Further, the figures for the inhibition in experiment [7], in experiment [11] and in [15] were -4.52% (inactive), -11.3% (inactive) and 6% (inactive), respectively. The superoxide response (% of plate) in experiment [8] was 108% (inactive). For the same molecule, the aptamer binding inhibition in experiment [9] was 3% (inactive). Besides, the response in [10] was -4.9% (inactive); in experiment [12] it was 1.04% (inactive). The binding (% of control) in experiment [13] was 91.5% (inactive). In addition, the efflux inhibition (fraction of control) in experiment [14] is -0.1 (inactive). Besides, the differentiation response in [16] was -20% (inactive).
As to `COc1ccc(NC(=O)C2CCCN2C(=O)OC(C)(C)C)cc1` (centres undefined), the percent of DMSO control GFP in experiment [1] was 102% (inactive). Also, the results for the GFP response vs DMSO in [2] and in experiment [4] were 102% (inactive) and 92.3% (inactive), respectively. Further, the percent response of DMSO control in experiment [3] was 100% (inactive). For the same molecule, the GFP response, % of DMSO in experiment [5] was 99.9% (inactive). This molecule gave a double positive events in experiment [6] of 69.5%. Further, the vesicle binding response in experiment [6] is 107% (inactive). Moreover, the inhibition in experiment [7] is 2.55% (inactive); in [11], -4.29% (inactive); in [15], 8% (inactive). Besides, the superoxide response (% of plate) in [8] is 53.3% (active). Further, the aptamer binding inhibition in experiment [9] is 0% (inactive). The response in experiment [10] is -5.75% (inactive); in experiment [12], -0.27% (inactive). For the same molecule, the binding (% of control) in experiment [13] was 102% (inactive). For the same molecule, in [14], the efflux inhibition (fraction of control) is -0.38 (inactive). The differentiation response in experiment [16] was -5.68% (inactive).
For the molecule `CS(=O)c1ccccc1O` (centres undefined), the percent of DMSO control GFP in experiment [1] was 103% (inactive). Further, the values for the GFP response vs DMSO in experiment [2] and in experiment [4] were 98.8% (inactive) and 93% (inactive), respectively. The percent response of DMSO control in experiment [3] was 92.8% (inactive). The GFP response, % of DMSO in [5] was 99.2% (inactive). In experiment [6], the double positive events was found to be 67.1%. Moreover, in experiment [6], the vesicle binding response is 144% (inactive). The figures for the inhibition in experiment [7], in experiment [11] and in [15] were 8.28% (inactive), 38.1% (inactive) and 11% (inactive), respectively. Besides, the superoxide response (% of plate) in [8] was 47.1% (active). In [9], the aptamer binding inhibition is 0% (inactive). For the same molecule, the response in experiment [10] is 33.6% (inactive); in [12], 0.1% (inactive). Besides, the binding (% of control) in experiment [13] is 101% (inactive). The efflux inhibition (fraction of control) in [14] was -0.15 (inactive). Moreover, in experiment [16], the differentiation response is 3.45% (inactive).
For the molecule `CC(C)C12CN3CC(C(C)C)(CN(C1)C31C(=O)Nc3ccccc31)C2=O` (centres undefined), the percent of DMSO control GFP in experiment [1] was 106% (inactive). The GFP response vs DMSO in experiment [2] is 98.7% (inactive); in experiment [4], 101% (inactive). Further, the percent response of DMSO control in [3] was 99.7% (inactive). Besides, the GFP response, % of DMSO in [5] was 98% (inactive). The double positive events in experiment [6] was determined as 66.4%. For the same molecule, the vesicle binding response in [6] was 190% (inactive). Also, the inhibition in experiment [7] is 1.59% (inactive); in experiment [11] it was -3.03% (inactive); in experiment [15], 8% (inactive). For the same molecule, the superoxide response (% of plate) in experiment [8] was 110% (inactive). The aptamer binding inhibition in experiment [9] was 3% (inactive). Besides, the values for the response in experiment [10] and in [12] were 9.28% (inactive) and -0.51% (inactive), respectively. Besides, in experiment [13], the binding (% of control) was 103% (inactive). Also, the efflux inhibition (fraction of control) in experiment [14] was 0 (inactive). Further, in [16], the differentiation response was -11.9% (inactive).
With `COc1ccc(-c2cc(=O)oc3cc(OC(C)C(=O)O)ccc23)cc1` (centres undefined), the percent of DMSO control GFP in experiment [1] was 107% (inactive). In addition, the GFP response vs DMSO in [2] is 94.7% (inactive); in experiment [4], 104% (inactive). In experiment [3], the percent response of DMSO control is 93.8% (inactive). Besides, the GFP response, % of DMSO in experiment [5] was 107% (inactive). Also, the double positive events in experiment [6] came to 63.4%. Further, in [6], the vesicle binding response was 124% (inactive). Further, the inhibition in experiment [7] was 11.7% (inactive); in experiment [11], 6.04% (inactive); in [15], 3% (inactive). The superoxide response (% of plate) in experiment [8] is 115% (inactive). The aptamer binding inhibition in experiment [9] was 3% (inactive). Moreover, the results for the response in experiment [10] and in experiment [12] were -24.8% (inactive) and 1.91% (inactive), respectively. The binding (% of control) in experiment [13] was 108% (inactive). Also, the efflux inhibition (fraction of control) in experiment [14] is 0 (inactive). For the same molecule, in experiment [16], the differentiation response is 19.6% (inactive).
